# Hits are enriched below; roughly 10% of the tested compounds scored in any of these assays.
# GPT2 inhibitor: GPT2 alanine aminotransferase inhibition. Q8TD30. Recombinant GPT2, coupled pyruvate oxidase/HRP Amplex Red fluorescence. Potency, µM (titrated, usually from 57.7 µM), for inactives: at the top dose activity change, negative = inhibition, usual class: inhibitors. 100,000 compounds, 0.25% hits. AID 1671188; note: % is set by controls: 0 for no effect and ±100 for the full control effect; nearly all actives have a fitted effect of over 60% in size
#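 Inhibition is scored from Amplex Red fluorescence generated when pyruvate oxidase and HRP act on pyruvate released by GPT2. Reactions contain 10ng/uL enzyme, 250uM a-KG and 2mM L-alanine and run 30 min at room temperature.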
# HEK cytotox: kills HEK 293 cells. 94,000 compounds, 6.6% hits. Potency, µM (doses to about 115 µM), for inactives: at the highest dose activity change, negative = cytotoxicity, usual class: inhibitors. HEK 293 viability, ATP luminescence (CellTiter-Glo), 48-72 h; note: % is set by controls: 0 for no effect and ±100 for the full control effect; nearly all actives have a fitted effect of over 60% in size
#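 CellTiter-Glo luminescence (cellular ATP) was read after 48 or 72 hr of compound exposure at 37 degree Celsius. Cells were HEK 293 plated at 250 cells/well.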
# 3T3 cytotox: cytotoxic compounds in NIH 3T3 cells; 94,000 compounds, 4.3% hits; NIH 3T3 viability, CellTiter-Glo ATP luminescence, 48-72 h; Potency, µM (doses to about 96.7 µM), without a hit: at the top dose activity change, negative = cytotoxicity, actives largely listed as inhibitors; note: % is set by controls: 0 for no effect and ±100 for the full control effect; nearly all actives have a fitted effect of over 55% in size
#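 Mouse fibroblast NIH 3T3 cells, 400 per well, received compound via pintool and were incubated for 48 or 72 hr prior to CellTiter-Glo ATP luminescence measurement.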
# FLuc inh: blocks purified firefly luciferase enzyme activity | P08659 | 76,000 compounds, 2.5% hits | Potency, µM (titrated, usually from 115 µM), usual class: inhibitors | purified P. pyralis luciferase, luminescence, biochemical; note: % is set by controls: 0 for no effect and ±100 for the full control effect; nearly all actives have a fitted effect of over 65% in size
# Target sequence (P08659 whole entry, looked up): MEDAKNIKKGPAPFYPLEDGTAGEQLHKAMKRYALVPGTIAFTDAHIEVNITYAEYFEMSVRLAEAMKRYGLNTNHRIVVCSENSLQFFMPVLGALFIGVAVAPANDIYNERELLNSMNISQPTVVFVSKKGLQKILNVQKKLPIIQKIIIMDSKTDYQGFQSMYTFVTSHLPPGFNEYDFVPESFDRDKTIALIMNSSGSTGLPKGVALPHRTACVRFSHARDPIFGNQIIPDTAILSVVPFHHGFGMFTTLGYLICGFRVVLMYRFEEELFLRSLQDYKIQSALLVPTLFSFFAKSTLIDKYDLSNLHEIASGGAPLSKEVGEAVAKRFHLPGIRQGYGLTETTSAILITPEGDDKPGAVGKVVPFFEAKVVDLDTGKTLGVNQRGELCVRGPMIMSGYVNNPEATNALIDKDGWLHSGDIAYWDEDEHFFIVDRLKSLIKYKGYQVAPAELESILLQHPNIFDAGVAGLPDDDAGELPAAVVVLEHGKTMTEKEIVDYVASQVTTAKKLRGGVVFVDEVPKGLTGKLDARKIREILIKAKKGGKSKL
#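 Purified P. pyralis luciferase (10nM final) in 50mM Tris acetate pH 7.5, 10mM Mg acetate, 0.01% Tween-20, 0.05% BSA with 10uM D-luciferin and 10uM ATP. Compounds titrated qHTS. Luminescence imaged on CCD.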
# hNpr1 antagonist: antagonists of human natriuretic peptide receptor Npr1; P16066; HEK293 hNpr1 GloSensor cGMP, ANP-stimulated luminescence; Potency, µM (titrated, usually from 46.3 µM), without a hit: top-dose activity change, negative = inhibition, most hits filed as inhibitors; 76,000 compounds, 1.6% hits; calls by dose curve; note: % is set by controls: 0 for no effect and ±100 for the full control effect; nearly all actives have a fitted effect of over 60% in size
#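 Compound pre-incubated 30 min at room temperature on GloSensor-loaded HEK293 cells stably carrying hNpr1 and the pGS-40F cGMP biosensor. Stimulation uses hNppA at 0.1 nM final; luminescence is taken at baseline and 20 min post-agonist.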
# NPR1 antag cnf: hNpr1 antagonism, confirmation assay | shares compounds with hNpr1 antagonist | HEK293 hNpr1 cGMP GloSensor luminescence, ANP-stimulated | Potency, µM (doses to about 57.6 µM), without a hit: at the highest dose activity change, negative = inhibition, actives largely listed as inhibitors | 1,400 compounds, 76% hits | AID 1347044; calls by dose curve; note: nearly all actives have a fitted effect of over 70% in size
# Npr2 selectivity: antagonizes human Npr2, subtype selectivity check | shares compounds with hNpr1 antagonist | 1,400 compounds, 67% hits | AID 1347046 | Potency, µM (highest dose often 57.6 µM), inactives show at the highest dose activity change, negative = inhibition, usual class: inhibitors | HEK293 hNpr2 GloSensor cGMP luminescence, CNP-stimulated; calls by dose curve; note: nearly all actives have a fitted effect of over 70% in size
# FLuc counter: inhibits firefly luciferase, false Npr1 antagonist flag | 1,400 compounds, 0.7% hits | shares compounds with hNpr1 antagonist | Potency, µM (highest dose often 57.6 µM), for the others: at the highest dose activity change, negative = inhibition, most hits filed as inhibitors | purified FLuc enzyme, luminescence, Km substrate | AID 1347047; note: 0% is about no effect
# GloSensor cGMP: control cell line activity, Npr1 antagonist counter-screen; 1,400 compounds, 69% hits; shares compounds with hNpr1 antagonist; HEK293 GloSensor cGMP, SNP-stimulated, luminescence; AID 1347051; Potency, µM (top dose mostly 57.6 µM), without a hit: at the top dose activity change, negative = inhibition, most hits filed as inhibitors; calls by dose curve; note: % is set by controls: 0 for no effect and ±100 for the full control effect; nearly all actives have a fitted effect of over 70% in size
# Numbers without * were called inactive; i = inactive; ? = inconclusive; / = no result shown; [ ] = dose if it differs, or a comment. Unless noted, calls come from the whole dose curve; as a rule, active = well fitted curve in the direction sought with a large enough effect; inconclusive = small, poorly fitted or top-dose-only effect, or another doubt; inactive = no such curve, though single readings can be large; an effect the other way counts as inactive or inconclusive. Potency is the fitted concentration of half-maximal effect.
SMILES,GPT2 inhibitor,HEK cytotox,3T3 cytotox,FLuc inh,hNpr1 antagonist,NPR1 antag cnf,Npr2 selectivity,FLuc counter,GloSensor cGMP
C=CCNC(=O)Cc1ccc(N(Cc2cccc(F)c2)C(=O)c2ccco2)cc1,1%,?,-27%,i,4%,/,/,/,/
O=C(NCc1ccccn1)c1ccc2nnc(-c3cccc(C(F)(F)F)c3)n2c1,i,?,?,/,/,/,/,/,/
O=C(NCc1cccc(C(F)(F)F)c1)c1nc2cccnc2n(CCc2ccccc2)c1=O,3%,-14%,-24%,/,/,/,/,/,/
COCCN1CCC2(CCC1=O)CCN(C(=O)Nc1ccc(C(=O)OC)cc1)CC2,5%,-4%,-15%,i,-13%,/,/,/,/
CC(=O)Nc1ccc(C(=O)N2CCC3(CC2)N=C(c2ccc(C)cc2)NO3)cc1,3%,?,-10%,i,-8%,/,/,/,/
O=[S+]([O-])(c1ccccc1)N1CCc2nc(C3CC3)nc(-c3ccc(Cl)cc3)c2C1,3%,-20%,-1%,i,0%,/,/,/,/
O=C(NCc1ccc2c(c1)OCO2)c1nc(-c2cccc(C(F)(F)F)c2)c2ccccn12,-10%,?,-15%,i,?,-21%,-24%,3%,0%
CC1=C(C(=O)OC(C)C)C(c2ccc(Cl)cc2)N2C(CC(=O)N3CCCC3)=CSC2=N1 (stereo not given),1%,?,?,i,?,-29%,?,0%,-18%
Cc1csc(Nc2ccc3ncn(Cc4ccccc4)c(=O)c3n2)n1,i,?,?,i,1%[70.6 µM],/,/,/,/
COc1ccc(-c2nc(C3CC3)nc3c2CN([S+](=O)([O-])c2cccs2)CC3)cc1,-2%,-28%,?,/,/,/,/,/,/
COc1ccc(CN2C(=O)[C@@H]3C[C@@H](CN3C(C)C)Oc3ccccc32)cc1,-21%[88.5 µM],i,i,i,-2%[70.6 µM],/,/,/,/
COc1ccccc1OCCNC(=O)C1CCc2ncc(-c3ccc(F)cc3)n2C1 (stereo not given),i,?,-22%,i,?,19µM*,19µM*,0%,-16%
Cc1ccc(-c2noc([C@@H]3C[C@H](NC(=O)CC(C)(C)C)CN3C)n2)cc1,1%[88.5 µM],89µM*,?,i,35µM*,?,?,-25%[86.2 µM],?
COc1ccc(NC(=O)Cc2c[nH]c3ncc(-c4ccccc4)cc23)cn1,-8%[88.5 µM],?,-27%[138 µM],i,?,?,?,-1%[86.2 µM],-20%[86.2 µM]
COc1cccc(-c2noc(CC3CCN(C(=O)c4cccc(Cl)c4)CC3)n2)c1,i,?,?,i,8.9µM*,7.7µM*,11µM*,-12%,7.7µM*
CCOc1ccccc1C1NC(=O)N(CC(=O)Nc2cccc(C(C)C)c2)C2=C1C(=O)OC2 (stereo not given),i,?,?,i,?,?,?,-1%,?
CCOc1ccccc1C(=O)N1CCC(n2cc(-c3nc(-c4ccccc4)no3)nn2)CC1,i,40µM*,?,i,?,24µM*,?,-21%,?
CCOc1ccc(CC(=O)N2CCC(Cc3nc(-c4ccc(F)cc4)no3)CC2)cc1,4%,?,?,i,6.3µM*,5.4µM*,6.1µM*,6%,4.8µM*
COc1ccc(CNC(=O)c2cc3n(n2)CC(c2ccc(Cl)cc2)OC3)cc1 (stereo not given),i,32µM*,?,i,22µM*,27µM*,22µM*,-6%,22µM*
CCn1c2c(c(=O)n1Cc1ccccc1)CCN(C(=O)c1ccc(Oc3ccccc3)cc1)C2,-6%,?,?,i,11µM*,24µM*,22µM*,0%,19µM*
CCc1noc(-c2ccn3c(CNC(=O)CCC4CCCC4)nnc3c2)n1,i,i,i,i,5%,/,/,/,/
NC(=O)Cc1c[nH]c2ncc(-c3ccccc3C(F)(F)F)cc12,-17%[88.5 µM],?,-28%[138 µM],i,?,31µM*,?,-3%[86.2 µM],35µM*
O=C1CCN(Cc2ccc(C(F)(F)F)cc2)CCCCCCN1,-2%,?,?,i,-14%,/,/,/,/
CC1(C)[C@H](Cc2cc(CN3CCN(c4ccccc4)CC3)on2)C[C@@H]1NC(=O)NCc1ccccc1,1%,25µM*,?,i,11µM*,22µM*,?,7%,17µM*
O=C(Nc1ccc(F)cc1)N1C[C@@H]2OCC(=O)N(Cc3ccc(OC(F)(F)F)cc3)[C@@H]2C1,3%,-17%,?,?,1%,/,/,/,/
O=C(c1ccc(F)cc1)N1CCC(Cc2nc(-c3ccc(F)cc3)no2)CC1,i,?,?,i,1.4µM*,1.7µM*,2.7µM*,-1%,1.9µM*
O=C1COc2ccc(N3CCCC3)nc2CN1Cc1ccc(C(F)(F)F)cc1,i,79µM*,?,i,?,40µM*,?,0%[86.2 µM],?
O=C(Nc1cccc(F)c1)c1cnc(-c2ccc(F)cc2)nc1-c1ccncc1,i,45µM*,?,i,?,?,?,15%,?

# From PubChem
